18 compounds from PubChem BioAssay can be followed below.

The structures appear in SMILES notation.

This experiment can be described thus: viability loss of caspase-8 NB7 cells with TRAIL – with/without TRAIL, luminescence panel, confirmation (AID 651596). The conditions noted are these: NB7 neuroblastoma + caspase-8, without TRAIL, NB7 Caspase-8, without TRAIL, mean of runs, at 10 µM.
Take `Cc1ccc2[nH]c(-c3ccccc3)cc(=O)c2c1`: the activity was determined as 63%.
The value for `CC(C)C[C@H](NC(=O)c1nc[nH]c1C(=O)N[C@@H](CCCCNC(=O)OC(C)(C)C)C(=O)OC(C)(C)C)C(=O)OC(C)(C)C` was 68.1%.
On to `O=C(NNc1nc(=O)c2cccnc2s1)c1ccccc1O`, for which the activity is 43.9%.
The value for `O=C(CCl)Nc1ccccc1C(=O)Nc1ccc2c(c1)OCO2` was 73.8%; that for `COc1ccc(-n2cc(C(=O)c3ccccc3O)cn2)cc1` was 29.7%.
Under `O=c1c(-c2ccc3c(c2)OCCO3)coc2cc(OC3OC(CO)C(O)C(O)C3O)ccc12` (stereo not drawn) stands 53.9%; under `CC(C)C(=O)Nc1ccc2nn(-c3ccccc3)nc2c1`, 55%.
For `Nc1nc(N)c2cc(CNc3ccc(Cl)c(Cl)c3)ccc2n1`, the activity amounted to 73.4%.
Under `O=C(CSc1ncnc2nc[nH]c12)c1ccc(Cl)cc1` stands 66%.
Consider `CN(c1ccccc1)S(=O)(=O)c1ccc(NC(=O)c2nc(S(C)(=O)=O)ncc2Cl)cc1`, for which the activity was 99.3%.
The value for `CC(C)CC(=O)Nc1ccc(-c2cn3ccsc3n2)cc1` was 88.2%.
For the compound `Cc1ccc(-c2cc(-c3ccccc3)no2)c(O)c1`, the activity was found to be 60.2%.
The value for `COc1cc2c(cc1OC)C(c1cc(Br)ccc1F)N(C(=O)CCl)CC2` (stereo not drawn) was 98.7%; that for `CC(C)(C)c1ccc(/C=N/NC(=O)c2ccccn2)cc1` was 75%; that for `O=C(CN1CCN(S(=O)(=O)c2ccc(F)cc2)CC1)Nc1ccc(Cl)c(C(F)(F)F)c1` was 31.8%.
Under `C[C@@H](CO)NC(=O)c1ccc2c3n(nc2c1)-c1ccccc1CO3` stands 91.8%; under `CS(=O)(=O)c1ccc2nc(NC(=O)c3ccco3)sc2c1`, 57.8%; under `CCOc1ccc2nc(NC(=O)CN3CCC(n4nnc5cc(C(F)(F)F)ccc54)CC3)sc2c1`, 66.9%.
